# According to PMC5540273 (PLoS ONE, 2017):
# Like-named read-outs stand apart in the source and are kept apart here.
# How the values were obtained:
# [1] = tested on: JAK1(JH2domain-pseudokinase); conditions: concentration: 1 μM, replicates: in singlicate; n = 1
# [2] = tested on: JAK2(JH1domain-catalytic); conditions: concentration: 1 μM, replicates: in singlicate; n = 1
# [3] = tested on: JAK3(JH1domain-catalytic); conditions: concentration: 1 μM, replicates: in singlicate; n = 1
# JNK1 = tested on: T1, JNK1; conditions: concentration: 1 μM, replicates: in singlicate; n = 1
# T1 construct: gene MAPK8
# JNK2 = tested on: T2, JNK2; conditions: concentration: 1 μM, replicates: in singlicate; n = 1
# T2 construct: gene MAPK9
# JNK3 = tested on: T3, JNK3; conditions: concentration: 1 μM, replicates: in singlicate; n = 1
# T3 construct: gene MAPK10
# KIT-autoinhibited = conditions: concentration: 1 μM, replicates: in singlicate; n = 1
# KIT = conditions: concentration: 1 μM, replicates: in singlicate; n = 1
# LATS1 = conditions: n = 1
# LATS2 = conditions: concentration: 1 μM, replicates: in singlicate; n = 1
# LCK = conditions: concentration: 1 μM, replicates: in singlicate; n = 1
# LIMK1 = conditions: concentration: 1 μM, replicates: in singlicate; n = 1
# LIMK2 = conditions: concentration: 1 μM, replicates: in singlicate; n = 1
# LKB1 = tested on: T4, LKB1; conditions: concentration: 1 μM, replicates: in singlicate; n = 1
# T4 construct: gene STK11
# LOK = tested on: T5, LOK; conditions: concentration: 1 μM, replicates: in singlicate; n = 1
# T5 construct: gene STK10
# LRRK2 = conditions: concentration: 1 μM, replicates: in singlicate; n = 1
# LTK = conditions: concentration: 1 μM, replicates: in singlicate; n = 1
# LYN = conditions: concentration: 1 μM, replicates: in singlicate; n = 1
# LZK = tested on: T6, LZK; conditions: concentration: 1 μM, replicates: in singlicate; n = 1
# T6 construct: gene MAP3K13
# MAK = conditions: concentration: 1 μM, replicates: in singlicate; n = 1
# [4] = concentration: 1 μM, replicates: in singlicate
# 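Also: KINOMEscan kinase panel screen.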
smiles,measurement,setting,value
CC(=O)N1CCN(c2ccc(Nc3nccc(-c4sc(C(C)C)nc4-c4cccc(NS(=O)(=O)c5cccc(Cl)c5)c4)n3)cn2)CC1 [GSK1660437],%Inh,[1],0%
same,%Inh,[2],40%
same,%Inh,[3],82%
same,%Inh,JNK1,13%
same,%Inh,JNK2,16%
same,%Inh,JNK3,11%
same,%Inh,KIT-autoinhibited,0%
same,%Inh,KIT,96.1%
same,%Inh,LATS1; [4],0%
same,%Inh,LATS2,0%
same,%Inh,LCK,98.6%
same,%Inh,LIMK1,98.4%
same,%Inh,LIMK2,100%
same,%Inh,LKB1,0%
same,%Inh,LOK,96.8%
same,%Inh,LRRK2,24%
same,%Inh,LTK,23%
same,%Inh,LYN,74%
same,%Inh,LZK,29%
same,%Inh,MAK,35%
COC(=O)Nc1nc2ccc(Oc3ccc(NC(=O)Nc4cc(C(F)(F)F)ccc4F)cc3)cc2n1C.Cl [GW692089],%Inh,[1],0%
same,%Inh,[2],22%
same,%Inh,[3],0%
same,%Inh,JNK1,2%
same,%Inh,JNK2,37%
same,%Inh,JNK3,0%
same,%Inh,KIT-autoinhibited,5%
same,%Inh,KIT,100%
same,%Inh,LATS1; [4],0%
same,%Inh,LATS2,0%
same,%Inh,LCK,65%
same,%Inh,LIMK1,0%
same,%Inh,LIMK2,0%
same,%Inh,LKB1,53%
same,%Inh,LOK,99.2%
same,%Inh,LRRK2,1%
same,%Inh,LTK,33%
same,%Inh,LYN,28%
same,%Inh,LZK,49%
same,%Inh,MAK,0%
COCCOCCOc1cc2ncc3c4ccc(C#N)cc4[nH]c3c2cc1OC,%Inh,[1],68%
same,%Inh,[2],11%
same,%Inh,[3],84%
same,%Inh,JNK1,5%
same,%Inh,JNK2,0%
same,%Inh,JNK3,0%
same,%Inh,KIT-autoinhibited,61%
same,%Inh,KIT,73%
same,%Inh,LATS1; [4],2%
same,%Inh,LATS2,10%
same,%Inh,LCK,35%
same,%Inh,LIMK1,16%
same,%Inh,LIMK2,1%
same,%Inh,LKB1,15%
same,%Inh,LOK,73%
same,%Inh,LRRK2,95.4%
same,%Inh,LTK,34%
same,%Inh,LYN,31%
same,%Inh,LZK,1%
same,%Inh,MAK,0%
Cl.Cl.NCC(C(=O)Nc1cc(Br)c(-c2ccnc3[nH]ccc23)s1)c1ccccc1 (stereo not drawn) [GSK1269851],%Inh,[1],0%
same,%Inh,[2],78%
same,%Inh,[3],100%
same,%Inh,JNK1,15%
same,%Inh,JNK2,7%
same,%Inh,JNK3,0%
same,%Inh,KIT-autoinhibited,2%
same,%Inh,KIT,12%
same,%Inh,LATS1; [4],62%
same,%Inh,LATS2,80%
same,%Inh,LCK,28%
same,%Inh,LIMK1,27%
same,%Inh,LIMK2,0%
same,%Inh,LKB1,78%
same,%Inh,LOK,0%
same,%Inh,LRRK2,20%
same,%Inh,LTK,0%
same,%Inh,LYN,0%
same,%Inh,LZK,0%
same,%Inh,MAK,1%
COc1cc(Nc2nccc(-c3c(-c4cccc(NC(=O)c5c(F)cccc5F)c4)nn4ccccc34)n2)cc(OC)c1OC [GSK323521],%Inh,[1],0%
same,%Inh,[2],11%
same,%Inh,[3],0%
same,%Inh,JNK1,12%
same,%Inh,JNK2,15%
same,%Inh,JNK3,3%
same,%Inh,KIT-autoinhibited,23%
same,%Inh,KIT,100%
same,%Inh,LATS1; [4],0%
same,%Inh,LATS2,11%
same,%Inh,LCK,23%
same,%Inh,LIMK1,2%
same,%Inh,LIMK2,12%
same,%Inh,LKB1,0%
same,%Inh,LOK,85%
same,%Inh,LRRK2,0%
same,%Inh,LTK,26%
same,%Inh,LYN,28%
same,%Inh,LZK,0%
same,%Inh,MAK,9%
CCn1c(-c2nonc2N)nc2c(C#CC(C)(C)O)ncc(OCCCCN)c21.O=C(O)C(F)(F)F.O=C(O)C(F)(F)F [GSK507274],%Inh,[1],0%
same,%Inh,[2],60%
same,%Inh,[3],0%
same,%Inh,JNK1,25%
same,%Inh,JNK2,10%
same,%Inh,JNK3,11%
same,%Inh,KIT-autoinhibited,0%
same,%Inh,KIT,17%
same,%Inh,LATS1; 1 µM,0%
same,%Inh,LATS2,89%
same,%Inh,LCK,0%
same,%Inh,LIMK1,0%
same,%Inh,LIMK2,0%
same,%Inh,LKB1,0%
same,%Inh,LOK,0%
same,%Inh,LRRK2,45%
same,%Inh,LTK,0%
same,%Inh,LYN,0%
same,%Inh,LZK,0%
same,%Inh,MAK,88%
Clc1ccc(-c2nn3ncccc3c2-c2ccnc(Nc3ccc4c(c3)OCCO4)n2)cc1 [GW829116],%Inh,[1],17%
same,%Inh,[2],2%
same,%Inh,[3],0%
same,%Inh,JNK1,99.2%
same,%Inh,JNK2,99.9%
same,%Inh,JNK3,100%
same,%Inh,KIT-autoinhibited,36%
same,%Inh,KIT,99.9%
same,%Inh,LATS1; [4],0%
same,%Inh,LATS2,0%
same,%Inh,LCK,83%
same,%Inh,LIMK1,0%
same,%Inh,LIMK2,0%
same,%Inh,LKB1,0%
same,%Inh,LOK,71%
same,%Inh,LRRK2,0%
same,%Inh,LTK,19%
same,%Inh,LYN,27%
same,%Inh,LZK,0%
same,%Inh,MAK,0%
Cc1cccc(Nc2nc(N[C@H]3CCNC3)ncc2C(N)=O)c1.Cl [GSK2197149],%Inh,[1],88%
same,%Inh,[2],58%
same,%Inh,[3],3%
same,%Inh,JNK1,67%
same,%Inh,JNK2,29%
same,%Inh,JNK3,34%
same,%Inh,KIT-autoinhibited,0%
same,%Inh,KIT,94.9%
same,%Inh,LATS1; [4],0%
same,%Inh,LATS2,0%
same,%Inh,LCK,40%
same,%Inh,LIMK1,0%
same,%Inh,LIMK2,0%
same,%Inh,LKB1,8%
same,%Inh,LOK,0%
same,%Inh,LRRK2,56%
same,%Inh,LTK,0%
same,%Inh,LYN,26%
same,%Inh,LZK,0%
same,%Inh,MAK,11%
Cc1cccc(NC(=O)Nc2ccc(Oc3ncnc4ccn(C)c34)cc2)c1,%Inh,[1],30%
same,%Inh,[2],0%
same,%Inh,[3],9%
same,%Inh,JNK1,9%
same,%Inh,JNK2,0%
same,%Inh,JNK3,0%
same,%Inh,KIT-autoinhibited,97%
same,%Inh,KIT,100%
same,%Inh,LATS1; [4],5%
same,%Inh,LATS2,0%
same,%Inh,LCK,0%
same,%Inh,LIMK1,7%
same,%Inh,LIMK2,0%
same,%Inh,LKB1,42%
same,%Inh,LOK,86%
same,%Inh,LRRK2,0%
same,%Inh,LTK,17%
same,%Inh,LYN,7%
same,%Inh,LZK,0%
same,%Inh,MAK,0%
